Experimental data taken from ChEMBL document CHEMBL1961873, “Compounds: GSK PKIS; Assays: Nanosyn kinase panel” (2012).
Where “and” joins values, the source holds several entries; their conditions need not be identical. Equal entries are not always repeated.

Assays:
[1] = target: 5'-AMP-activated protein kinase catalytic subunit alpha-2 (Homo sapiens) (UniProt P54646); conditions: at 1 µM
[2] = target: T1, NUAK family SNF1-like kinase 1 (Homo sapiens) (UniProt O60285); conditions: at 0.1 µM
T1 sequence (whole entry): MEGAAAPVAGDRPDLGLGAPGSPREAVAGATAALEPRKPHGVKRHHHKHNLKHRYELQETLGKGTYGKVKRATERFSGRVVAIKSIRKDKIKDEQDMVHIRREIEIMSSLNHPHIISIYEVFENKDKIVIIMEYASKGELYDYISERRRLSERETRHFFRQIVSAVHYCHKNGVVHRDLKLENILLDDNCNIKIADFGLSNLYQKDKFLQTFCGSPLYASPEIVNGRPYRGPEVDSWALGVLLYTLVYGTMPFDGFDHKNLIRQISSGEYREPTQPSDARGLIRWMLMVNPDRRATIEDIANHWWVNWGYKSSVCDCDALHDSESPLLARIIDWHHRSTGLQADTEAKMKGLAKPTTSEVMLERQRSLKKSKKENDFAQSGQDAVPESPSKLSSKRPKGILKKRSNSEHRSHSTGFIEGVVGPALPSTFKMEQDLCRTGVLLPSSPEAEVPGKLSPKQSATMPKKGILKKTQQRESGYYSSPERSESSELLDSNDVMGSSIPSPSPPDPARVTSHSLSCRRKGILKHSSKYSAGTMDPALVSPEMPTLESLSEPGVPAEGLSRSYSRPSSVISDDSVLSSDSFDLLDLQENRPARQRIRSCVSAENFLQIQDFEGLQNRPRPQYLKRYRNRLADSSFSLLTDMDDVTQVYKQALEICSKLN

[3] = target: T1, NUAK family SNF1-like kinase 1 (Homo sapiens); conditions: at 1 µM
[4] = target: T2, Serine/threonine-protein kinase BRSK1 (Homo sapiens) (UniProt Q8TDC3); conditions: at 0.1 µM
T2 sequence (whole entry): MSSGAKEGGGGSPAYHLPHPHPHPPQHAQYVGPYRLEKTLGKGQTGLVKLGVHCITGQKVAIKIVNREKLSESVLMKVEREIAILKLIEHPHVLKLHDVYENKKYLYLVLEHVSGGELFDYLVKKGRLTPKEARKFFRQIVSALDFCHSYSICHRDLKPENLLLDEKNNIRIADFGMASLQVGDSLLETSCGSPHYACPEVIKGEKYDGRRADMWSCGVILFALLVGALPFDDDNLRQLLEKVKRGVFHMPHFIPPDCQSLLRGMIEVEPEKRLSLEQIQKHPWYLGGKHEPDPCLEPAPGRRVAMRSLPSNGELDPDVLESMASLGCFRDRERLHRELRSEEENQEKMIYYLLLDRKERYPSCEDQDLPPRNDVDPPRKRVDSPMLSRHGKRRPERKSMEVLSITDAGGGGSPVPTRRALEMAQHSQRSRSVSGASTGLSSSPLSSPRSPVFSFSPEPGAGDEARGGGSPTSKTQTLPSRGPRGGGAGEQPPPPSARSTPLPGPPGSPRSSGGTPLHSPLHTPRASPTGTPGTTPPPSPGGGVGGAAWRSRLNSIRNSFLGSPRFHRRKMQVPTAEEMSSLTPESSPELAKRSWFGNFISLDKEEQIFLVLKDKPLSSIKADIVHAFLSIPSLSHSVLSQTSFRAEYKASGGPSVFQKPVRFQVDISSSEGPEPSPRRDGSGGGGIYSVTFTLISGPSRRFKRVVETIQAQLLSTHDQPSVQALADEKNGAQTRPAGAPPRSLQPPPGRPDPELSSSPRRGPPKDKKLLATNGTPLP

[5] = target: T2, Serine/threonine-protein kinase BRSK1 (Homo sapiens); conditions: at 1 µM
[6] = target: T3, Serine/threonine-protein kinase BRSK2 (Homo sapiens) (UniProt Q8IWQ3); conditions: at 0.1 µM
T3 sequence (whole entry): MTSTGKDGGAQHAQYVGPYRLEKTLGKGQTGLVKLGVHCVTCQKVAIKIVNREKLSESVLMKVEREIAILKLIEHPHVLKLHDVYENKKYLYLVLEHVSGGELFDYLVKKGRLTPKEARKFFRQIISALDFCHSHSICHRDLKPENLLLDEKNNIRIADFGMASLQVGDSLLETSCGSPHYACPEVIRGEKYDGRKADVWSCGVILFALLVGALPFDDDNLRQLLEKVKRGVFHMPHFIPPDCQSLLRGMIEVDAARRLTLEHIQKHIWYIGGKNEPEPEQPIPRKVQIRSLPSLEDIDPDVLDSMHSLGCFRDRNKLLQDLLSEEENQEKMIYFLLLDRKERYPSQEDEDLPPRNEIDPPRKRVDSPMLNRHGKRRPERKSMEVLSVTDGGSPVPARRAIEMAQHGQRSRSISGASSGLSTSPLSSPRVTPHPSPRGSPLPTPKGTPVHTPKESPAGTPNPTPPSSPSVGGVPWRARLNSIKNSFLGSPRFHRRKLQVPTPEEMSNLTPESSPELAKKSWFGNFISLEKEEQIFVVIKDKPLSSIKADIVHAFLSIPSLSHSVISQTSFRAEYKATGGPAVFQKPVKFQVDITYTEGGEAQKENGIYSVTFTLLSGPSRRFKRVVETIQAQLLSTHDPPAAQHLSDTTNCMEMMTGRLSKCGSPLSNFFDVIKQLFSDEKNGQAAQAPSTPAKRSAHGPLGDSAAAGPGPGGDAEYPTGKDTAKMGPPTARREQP

[7] = target: T3, Serine/threonine-protein kinase BRSK2 (Homo sapiens); conditions: at 1 µM
[8] = target: Calcium/calmodulin-dependent protein kinase type 1D (Homo sapiens) (UniProt Q8IU85); conditions: at 0.1 µM
Sequence of Calcium/calmodulin-dependent protein kinase type 1D (Homo sapiens) (Q8IU85 whole entry, looked up): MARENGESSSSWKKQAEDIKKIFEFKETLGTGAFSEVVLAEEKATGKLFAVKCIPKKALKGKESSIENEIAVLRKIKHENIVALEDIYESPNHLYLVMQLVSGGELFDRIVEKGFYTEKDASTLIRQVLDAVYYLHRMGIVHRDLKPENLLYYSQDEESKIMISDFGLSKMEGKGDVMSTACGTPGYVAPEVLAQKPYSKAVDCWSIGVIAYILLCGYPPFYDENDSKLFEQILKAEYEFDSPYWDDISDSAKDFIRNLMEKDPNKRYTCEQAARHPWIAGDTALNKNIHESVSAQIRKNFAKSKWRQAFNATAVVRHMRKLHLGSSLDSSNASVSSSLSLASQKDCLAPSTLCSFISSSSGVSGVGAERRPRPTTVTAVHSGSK

[9] = target: Calcium/calmodulin-dependent protein kinase type 1D (Homo sapiens) (UniProt Q8IU85); conditions: at 1 µM
[10] = target: Calcium/calmodulin-dependent protein kinase type II subunit alpha (Homo sapiens) (UniProt Q9UQM7); conditions: at 0.1 µM
Sequence of Calcium/calmodulin-dependent protein kinase type II subunit alpha (Homo sapiens) (Q9UQM7 whole entry): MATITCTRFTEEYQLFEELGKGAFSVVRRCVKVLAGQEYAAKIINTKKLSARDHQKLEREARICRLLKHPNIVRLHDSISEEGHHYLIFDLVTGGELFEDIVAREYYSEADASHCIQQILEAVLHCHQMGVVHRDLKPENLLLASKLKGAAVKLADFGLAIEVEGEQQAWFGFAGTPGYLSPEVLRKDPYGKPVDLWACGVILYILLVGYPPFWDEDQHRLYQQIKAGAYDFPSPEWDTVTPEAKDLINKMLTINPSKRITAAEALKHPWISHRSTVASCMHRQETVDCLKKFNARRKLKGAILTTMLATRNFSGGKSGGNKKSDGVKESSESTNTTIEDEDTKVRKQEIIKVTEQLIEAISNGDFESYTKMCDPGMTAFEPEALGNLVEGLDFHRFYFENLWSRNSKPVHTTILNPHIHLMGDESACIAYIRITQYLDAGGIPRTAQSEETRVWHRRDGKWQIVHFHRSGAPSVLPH

[11] = target: Calcium/calmodulin-dependent protein kinase type II subunit alpha (Homo sapiens) (UniProt Q9UQM7); conditions: at 1 µM
[12] = target: Calcium/calmodulin-dependent protein kinase type II subunit delta (Homo sapiens) (UniProt Q13557); conditions: at 0.1 µM
Sequence of Calcium/calmodulin-dependent protein kinase type II subunit delta (Homo sapiens) (Q13557 whole entry): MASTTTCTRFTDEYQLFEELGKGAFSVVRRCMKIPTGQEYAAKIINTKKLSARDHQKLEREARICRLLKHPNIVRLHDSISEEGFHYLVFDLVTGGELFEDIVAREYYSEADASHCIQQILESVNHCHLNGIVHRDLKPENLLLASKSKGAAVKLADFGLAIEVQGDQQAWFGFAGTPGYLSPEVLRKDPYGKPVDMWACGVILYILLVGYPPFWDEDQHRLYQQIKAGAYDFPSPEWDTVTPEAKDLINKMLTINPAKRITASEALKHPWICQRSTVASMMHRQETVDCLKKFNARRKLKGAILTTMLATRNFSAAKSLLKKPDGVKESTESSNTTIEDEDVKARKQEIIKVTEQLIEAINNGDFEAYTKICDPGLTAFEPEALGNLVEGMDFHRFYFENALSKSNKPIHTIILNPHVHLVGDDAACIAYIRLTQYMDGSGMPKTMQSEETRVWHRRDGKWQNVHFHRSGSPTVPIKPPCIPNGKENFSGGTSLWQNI

[13] = target: Calcium/calmodulin-dependent protein kinase type II subunit delta (Homo sapiens) (UniProt Q13557); conditions: at 1 µM
[14] = target: T4, Calcium/calmodulin-dependent protein kinase type IV (Homo sapiens) (UniProt Q16566); conditions: at 0.1 µM
T4 sequence (whole entry): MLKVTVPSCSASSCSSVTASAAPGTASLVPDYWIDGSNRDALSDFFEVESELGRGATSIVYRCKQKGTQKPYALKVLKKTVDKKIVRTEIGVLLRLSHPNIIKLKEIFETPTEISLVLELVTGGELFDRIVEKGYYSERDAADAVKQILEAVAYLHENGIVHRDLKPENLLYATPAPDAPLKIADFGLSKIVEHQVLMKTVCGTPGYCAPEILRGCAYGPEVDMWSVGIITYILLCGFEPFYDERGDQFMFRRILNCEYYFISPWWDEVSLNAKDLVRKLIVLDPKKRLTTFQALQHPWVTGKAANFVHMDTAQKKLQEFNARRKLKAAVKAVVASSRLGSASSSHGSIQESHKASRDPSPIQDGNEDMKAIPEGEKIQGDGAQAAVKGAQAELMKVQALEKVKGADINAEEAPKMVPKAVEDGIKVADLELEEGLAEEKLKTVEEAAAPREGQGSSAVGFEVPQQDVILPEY

[15] = target: T4, Calcium/calmodulin-dependent protein kinase type IV (Homo sapiens); conditions: at 1 µM
[16] = target: T5, Serine/threonine-protein kinase Chk1 (Homo sapiens) (UniProt O14757); conditions: at 0.1 µM
T5 sequence (whole entry): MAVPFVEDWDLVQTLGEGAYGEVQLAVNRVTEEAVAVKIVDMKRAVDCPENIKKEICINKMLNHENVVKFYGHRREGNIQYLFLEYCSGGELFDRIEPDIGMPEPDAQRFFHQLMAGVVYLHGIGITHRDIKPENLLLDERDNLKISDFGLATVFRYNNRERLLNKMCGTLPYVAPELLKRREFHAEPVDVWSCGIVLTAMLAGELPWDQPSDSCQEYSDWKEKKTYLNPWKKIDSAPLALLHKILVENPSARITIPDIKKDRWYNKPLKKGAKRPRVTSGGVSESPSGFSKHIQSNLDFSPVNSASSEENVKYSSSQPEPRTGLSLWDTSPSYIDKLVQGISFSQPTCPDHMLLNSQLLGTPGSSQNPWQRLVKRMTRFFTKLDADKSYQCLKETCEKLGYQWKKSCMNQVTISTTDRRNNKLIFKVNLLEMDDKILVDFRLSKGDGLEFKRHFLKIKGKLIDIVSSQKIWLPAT

[17] = target: T5, Serine/threonine-protein kinase Chk1 (Homo sapiens); conditions: at 1 µM
[18] = target: Serine/threonine-protein kinase Chk2 (Homo sapiens) (UniProt O96017); conditions: at 0.1 µM
Sequence of Serine/threonine-protein kinase Chk2 (Homo sapiens) (O96017 whole entry): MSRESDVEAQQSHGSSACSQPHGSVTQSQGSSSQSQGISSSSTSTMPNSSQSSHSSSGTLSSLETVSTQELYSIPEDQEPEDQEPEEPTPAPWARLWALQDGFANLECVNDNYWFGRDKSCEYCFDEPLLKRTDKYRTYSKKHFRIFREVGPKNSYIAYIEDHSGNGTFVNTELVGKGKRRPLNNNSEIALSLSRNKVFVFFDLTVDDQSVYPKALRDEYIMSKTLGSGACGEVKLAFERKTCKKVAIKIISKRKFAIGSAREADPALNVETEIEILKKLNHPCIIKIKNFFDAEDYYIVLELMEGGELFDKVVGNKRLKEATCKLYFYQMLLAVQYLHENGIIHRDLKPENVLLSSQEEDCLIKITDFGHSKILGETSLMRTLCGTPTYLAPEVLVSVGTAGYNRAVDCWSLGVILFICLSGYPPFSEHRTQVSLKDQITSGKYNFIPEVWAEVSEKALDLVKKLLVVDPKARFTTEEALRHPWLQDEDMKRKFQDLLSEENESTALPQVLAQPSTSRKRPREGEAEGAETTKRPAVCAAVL

[19] = target: Serine/threonine-protein kinase Chk2 (Homo sapiens) (UniProt O96017); conditions: at 1 µM
[20] = target: Death-associated protein kinase 1 (Homo sapiens) (UniProt P53355); conditions: at 0.1 µM;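 also: reported figure is the mean inhibition of DAPK1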
Sequence of Death-associated protein kinase 1 (Homo sapiens) (P53355 whole entry, looked up): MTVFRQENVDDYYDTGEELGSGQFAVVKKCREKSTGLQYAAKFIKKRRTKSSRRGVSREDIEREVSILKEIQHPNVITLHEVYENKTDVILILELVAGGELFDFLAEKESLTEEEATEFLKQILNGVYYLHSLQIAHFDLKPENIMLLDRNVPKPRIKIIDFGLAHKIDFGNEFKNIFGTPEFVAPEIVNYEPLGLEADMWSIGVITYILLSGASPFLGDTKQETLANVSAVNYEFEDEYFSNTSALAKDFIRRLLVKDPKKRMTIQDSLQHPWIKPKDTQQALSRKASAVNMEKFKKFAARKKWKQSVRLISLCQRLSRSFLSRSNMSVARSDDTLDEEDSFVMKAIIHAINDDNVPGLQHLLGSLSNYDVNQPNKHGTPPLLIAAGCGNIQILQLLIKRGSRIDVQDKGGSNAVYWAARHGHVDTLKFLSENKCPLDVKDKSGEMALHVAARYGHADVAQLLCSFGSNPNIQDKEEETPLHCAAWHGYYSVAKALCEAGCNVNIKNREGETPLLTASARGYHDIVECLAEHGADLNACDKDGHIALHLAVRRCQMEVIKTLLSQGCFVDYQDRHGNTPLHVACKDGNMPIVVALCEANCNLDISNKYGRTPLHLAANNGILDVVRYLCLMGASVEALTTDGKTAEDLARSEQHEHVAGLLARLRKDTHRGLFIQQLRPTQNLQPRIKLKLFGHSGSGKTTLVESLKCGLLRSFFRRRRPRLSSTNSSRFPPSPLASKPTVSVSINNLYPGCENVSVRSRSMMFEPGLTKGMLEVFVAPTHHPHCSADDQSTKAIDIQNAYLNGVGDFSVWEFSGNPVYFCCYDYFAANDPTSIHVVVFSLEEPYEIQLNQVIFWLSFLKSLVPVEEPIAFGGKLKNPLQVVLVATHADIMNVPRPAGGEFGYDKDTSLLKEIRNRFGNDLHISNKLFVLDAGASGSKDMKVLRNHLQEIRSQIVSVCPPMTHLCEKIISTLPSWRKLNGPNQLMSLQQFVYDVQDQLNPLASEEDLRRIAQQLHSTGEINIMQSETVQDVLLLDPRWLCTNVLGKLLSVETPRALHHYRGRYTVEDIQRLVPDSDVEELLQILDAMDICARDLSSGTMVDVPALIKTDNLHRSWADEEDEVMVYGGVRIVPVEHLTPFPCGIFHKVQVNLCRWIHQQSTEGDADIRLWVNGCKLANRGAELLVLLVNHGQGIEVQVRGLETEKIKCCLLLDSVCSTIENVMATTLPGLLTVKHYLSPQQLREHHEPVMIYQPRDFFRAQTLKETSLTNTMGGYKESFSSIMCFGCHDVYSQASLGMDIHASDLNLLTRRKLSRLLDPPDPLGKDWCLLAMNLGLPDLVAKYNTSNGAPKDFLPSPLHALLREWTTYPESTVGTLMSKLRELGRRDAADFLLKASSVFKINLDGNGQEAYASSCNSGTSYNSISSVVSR

Sequence of 5'-AMP-activated protein kinase catalytic subunit alpha-2 (Homo sapiens) (P54646 whole entry, looked up): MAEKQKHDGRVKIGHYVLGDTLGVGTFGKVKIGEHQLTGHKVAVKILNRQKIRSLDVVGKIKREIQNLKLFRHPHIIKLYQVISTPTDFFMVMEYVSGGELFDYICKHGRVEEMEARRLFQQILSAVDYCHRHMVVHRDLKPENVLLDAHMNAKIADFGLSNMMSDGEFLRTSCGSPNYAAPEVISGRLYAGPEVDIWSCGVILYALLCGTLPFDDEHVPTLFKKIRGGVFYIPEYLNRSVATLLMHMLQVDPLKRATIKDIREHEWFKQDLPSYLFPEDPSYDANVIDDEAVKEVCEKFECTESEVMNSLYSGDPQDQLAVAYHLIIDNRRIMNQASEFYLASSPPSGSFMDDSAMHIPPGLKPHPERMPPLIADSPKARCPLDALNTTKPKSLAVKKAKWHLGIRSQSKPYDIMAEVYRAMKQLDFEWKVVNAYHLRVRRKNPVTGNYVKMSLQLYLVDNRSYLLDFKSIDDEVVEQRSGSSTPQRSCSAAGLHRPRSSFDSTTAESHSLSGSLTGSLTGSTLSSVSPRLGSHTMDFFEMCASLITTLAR

Nc1nonc1-c1nc2cnccc2n1C1CC1
inhibition [1]: 7.08% and 5.85%
inhibition [2]: 5% and 1.55%
inhibition [3]: 13.1% and 10.2%
inhibition [4]: 5.76% and 4.57%
inhibition [5]: 21.7% and 18.1%
inhibition [6]: 8.42% and 4.02%
inhibition [7]: 27.9% and 27.1%
inhibition [8]: 0.19% and 0.41%
inhibition [9]: 1.1% and 0.69%
inhibition [10]: 4.16% and 0.57%
inhibition [11]: 5.07% and 5.46%
inhibition [12]: 3.94% and 2.63%
inhibition [13]: 7.79% and 4%
inhibition [14]: -0.5% and 1.35%
inhibition [15]: 0.32% and 1.21%
inhibition [16]: 3.32% and 0.59%
inhibition [17]: 14.4% and 10.5%
inhibition [18]: 2.75% and 1.53%
inhibition [19]: 6.34% and 2.63%
inhibition [20]: 2.98% and -0.26%

COc1cc(N2CCN(C(C)C)CC2)ccc1Nc1nc(Nc2cccc3ncccc23)c2cc[nH]c2n1
inhibition [1]: 0.77%
inhibition [2]: 13.2%
inhibition [3]: 47.5%
inhibition [4]: -0.07%
inhibition [5]: 0.86%
inhibition [6]: -0.35%
inhibition [7]: -0.59%
inhibition [8]: 1.82%
inhibition [9]: 17.8%
inhibition [10]: -2.58%
inhibition [11]: 1.11%
inhibition [12]: -0.04%
inhibition [13]: 9.94%
inhibition [14]: 1.22%
inhibition [15]: 4.44%
inhibition [16]: 0.3%
inhibition [17]: 1.78%
inhibition [18]: -0.49%
inhibition [19]: 4.32%
inhibition [20]: -1.26%

c1cnn2ncc(-c3ccnc(NCCCN4CCOCC4)n3)c2c1
inhibition [1]: 2.36%
inhibition [2]: -0.66%
inhibition [3]: 0.6%
inhibition [4]: 0.82%
inhibition [5]: 1.97%
inhibition [6]: 1.69%
inhibition [7]: 1.28%
inhibition [8]: -0.6%
inhibition [9]: -0.17%
inhibition [10]: 2.86%
inhibition [11]: 6.81%
inhibition [12]: 3.65%
inhibition [13]: 3.72%
inhibition [14]: -0.02%
inhibition [15]: -0.41%
inhibition [16]: 0.25%
inhibition [17]: 1.83%
inhibition [18]: 2.74%
inhibition [19]: 3.47%
inhibition [20]: -0.4%

Cc1ccc(-c2cc3c(NC(=O)C4CC4)ncnc3o2)cc1
inhibition [1]: 5.09%
inhibition [2]: 2.09%
inhibition [3]: 6.68%
inhibition [4]: 2.59%
inhibition [5]: 4.69%
inhibition [6]: 2.82%
inhibition [7]: 4.69%
inhibition [8]: 0.92%
inhibition [9]: 1.61%
inhibition [10]: 4.04%
inhibition [11]: 4.25%
inhibition [12]: 3.37%
inhibition [13]: 3.7%
inhibition [14]: -0.74%
inhibition [15]: 30.3%
inhibition [16]: -0.37%
inhibition [17]: 3.47%
inhibition [18]: 2.56%
inhibition [19]: 5.07%
inhibition [20]: 3.63%

Cn1c(-c2nonc2N)nc2cnccc21
inhibition [1]: 4.41%
inhibition [2]: 0.78%
inhibition [3]: 4.88%
inhibition [4]: 2.34%
inhibition [5]: 5.84%
inhibition [6]: 3.19%
inhibition [7]: 6.4%
inhibition [8]: 0.12%
inhibition [9]: 0.97%
inhibition [10]: 3.13%
inhibition [11]: 1.59%
inhibition [12]: 2.9%
inhibition [13]: 4.76%
inhibition [14]: 2.54%
inhibition [15]: 2.02%
inhibition [16]: 1.55%
inhibition [17]: 2.48%
inhibition [18]: 2.16%
inhibition [19]: 3.21%
inhibition [20]: 2.36%

CNC(=O)c1cncc(/C=C/c2ccccc2C)c1
inhibition [1]: 6.66%
inhibition [2]: 2.2%
inhibition [3]: 9.32%
inhibition [4]: 2.32%
inhibition [5]: 15%
inhibition [6]: 3.54%
inhibition [7]: 17.4%
inhibition [8]: -0.17%
inhibition [9]: -0.91%
inhibition [10]: 4.14%
inhibition [11]: 3.24%
inhibition [12]: 2.3%
inhibition [13]: 3.14%
inhibition [14]: -1.31%
inhibition [15]: -2.38%
inhibition [16]: 5.89%
inhibition [17]: 5.73%
inhibition [18]: 2.11%
inhibition [19]: 3.83%
inhibition [20]: 6.54%

CS(=O)(=O)CCNCc1ccoc1-c1ccc2ncnc(Nc3ccc(OCc4ccccc4)cc3)c2c1
inhibition [1]: 1.14%
inhibition [2]: 2.3%
inhibition [3]: 2.12%
inhibition [4]: -0.34%
inhibition [5]: -0.87%
inhibition [6]: 0.28%
inhibition [7]: 1.27%
inhibition [8]: -0.18%
inhibition [9]: -0.02%
inhibition [10]: -0.63%
inhibition [11]: 0.09%
inhibition [12]: 0.18%
inhibition [13]: -0.44%
inhibition [14]: -0.43%
inhibition [15]: -1.35%
inhibition [16]: 0.86%
inhibition [17]: -2.73%
inhibition [18]: 1.56%
inhibition [19]: 8.55%
inhibition [20]: -0.21%
